High-throughput results: PubChem BioAssay, The Scripps Research Institute Molecular Screening Center
Only some compounds are listed: those with a hit (about 4.8% of all), similar ones and a draw of the others.
hgDAF-12 ag: activates the H. glycines DAF-12 receptor ligand-binding domain. actives 1.8% (n = 370,000). activation, % at 6.8 µM. AID 687014. HEK293 GAL4-hgDAF12 UAS-luciferase reporter, agonist luminescence; normalized to butyrate control;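 active = activation above a cutoff set at the mean of all screened compounds plus 3 SD, cut at about 10% in these data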;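 note: 0% = DMSO wells and 100% = sodium butyrate wells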
DAX1 inh-1: DAX1 (NR0B1) inhibition, primary screen | HEK293T StAR-luciferase reporter, SF-1/DAX-1 repression relief | inhibition, % at 6.8 µM | actives 1.1% (n = 370,000) | AID 652010;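 active = inhibition above the mean over all tested compounds plus 3 SD, cut at about 3.6% in these data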;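 note: 0% = DAX-1 cells with DMSO and 100% = cells lacking DAX-1 with DMSO; higher inhibition means more luminescence from relief of DAX-1 repression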
hcDAF12 agonist: activators of H. contortus DAF-12 nuclear receptor; HEK293 hcDAF-12 lit1-tk-luc reporter, luminescence; 0% DMSO, 100% Δ7-dafachronic acid; activation, % at 6.8 µM; actives 1.4% (n = 370,000); AID 652067;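 active = activation above the mean of all tested compounds plus 3 SD, cut at about 5.5% in these data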;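 note: 100% = response to 3 µM Δ7-dafachronic acid high control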
SMARCA2 activ: activators of SMARCA2 function | actives 1% (n = 370,000) | MG213 cells, MMTV-luciferase reporter, dexamethasone, overnight | activation, % at 9.1 µM | AID 652017; in the data active = activation above about 7.8%;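 note: 0% = vehicle wells and 100% = reference activator wells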
DAX1 inh-2: NR0B1 (DAX1) inhibition. HEK293 Gal4-DAX1 luciferase reporter, luminescence. inhibition, % at 6.75 µM. actives 0.99% (n = 340,000). AID 504766;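 active = inhibition above the mean over all tested compounds plus 3 SD, cut at about 4.2% in these data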;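 note: 0% = DAX1-transfected cells with DMSO and 100% = empty-vector control cells with DMSO; inhibition shows as a rise in luminescence from relieved DAX1 repression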
ssDAF-12 act: activators of S. stercoralis DAF-12 nuclear receptor. activation, % at 6.8 µM. HEK293 ssDAF-12/GRIP1 lit1-tk-luc reporter, luminescence; % of 3 µM dafachronic acid response. actives 1% (n = 370,000);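 active = activation above the mean over all tested compounds plus 3 SD, cut at about 0.9% in these data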;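 note: 0% = DMSO-only wells and 100% = 3 µM delta7-dafachronic acid wells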
LXR ag: activates human LXR-beta, counter-screen for hcDAF-12 agonists; shares compounds with hcDAF12 agonist; HEK293 Gal4-LXR tk-luc reporter, luminescence, 24 h; normalized: DMSO 0%, positive control 100%; activation, % at 6.8 µM; 3,400 tested, under 10 active; AID 743027;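 active = mean percent activation of the reporter above a cutoff set as the average over tested compounds plus their standard deviation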
Target sequence (P55055 whole entry, looked up, the tested form may be a part): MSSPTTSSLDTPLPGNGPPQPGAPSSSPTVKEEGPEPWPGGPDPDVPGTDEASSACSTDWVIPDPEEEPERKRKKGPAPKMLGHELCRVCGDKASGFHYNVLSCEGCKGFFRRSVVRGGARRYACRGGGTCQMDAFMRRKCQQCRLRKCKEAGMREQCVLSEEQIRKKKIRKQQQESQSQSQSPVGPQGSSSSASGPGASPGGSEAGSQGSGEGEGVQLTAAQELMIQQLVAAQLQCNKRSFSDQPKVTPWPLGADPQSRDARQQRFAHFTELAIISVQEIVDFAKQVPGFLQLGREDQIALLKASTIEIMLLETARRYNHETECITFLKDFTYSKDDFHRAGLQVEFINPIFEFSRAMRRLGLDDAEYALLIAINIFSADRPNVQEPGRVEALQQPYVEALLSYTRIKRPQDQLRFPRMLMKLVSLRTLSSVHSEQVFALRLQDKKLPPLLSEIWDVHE
hcDAF12 ag: hcDAF-12 agonism, confirmation assay. shares compounds with hcDAF12 agonist. HEK293 hcDAF-12 lit1-tk-luc reporter, luminescence; % of Δ7-dafachronic acid response. activation, % at 6.8 µM. actives 61% (n = 3,400);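 active = mean activation across triplicate tests above the threshold derived from the earlier primary screen, cut at about 5.5% in these data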;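 note: 0% = DMSO only wells and 100% = 3 µM Δ7-dafachronic acid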
hgDAF12 conf: confirmation of H. glycines DAF-12 agonists | HEK293 GAL4-hgDAF12 luciferase reporter, agonist mode; percent of butyrate response | actives 80% (n = 3,300) | shares compounds with hgDAF-12 ag | AID 743050 | activation, % at 6.8 µM;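 active = mean activation over triplicate wells above the hit cutoff derived from the earlier primary screen, cut at about 11% in these data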;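 note: 0% = DMSO low control and 100% = 2 mM sodium butyrate high control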
LXRb DAF12 ctr: activates human LXR-beta, counter-screen for DAF-12 agonists; 3,300 tested, under 10 active; shares compounds with hgDAF-12 ag; AID 743051; activation, % at 6.8 µM; HEK293 Gal4-LXR luciferase reporter, 24 h;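 active = mean activation of the triplicate above a set limit carried over from the primary screen, none filed active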
* hit, by the source's call; nt = no result shown.

SMILES	hgDAF-12 ag	DAX1 inh-1	hcDAF12 agonist	SMARCA2 activ	DAX1 inh-2	ssDAF-12 act	LXR ag	hcDAF12 ag	hgDAF12 conf	LXRb DAF12 ctr
CCOC(=O)C1(CCOC)CCN(C2C3CC4CC(C3)CC2C4)CC1 (stereo not given)	2.9	-0.7	1.2	-3.6	-1.1	-0.9	nt	nt	nt	nt
Cc1cccc(OCc2nnc(SCC(=O)Nc3ccc(C)c(C)c3)o2)c1	2.0	1.2	-1.9	1.5	-0.3	-1.1	nt	nt	nt	nt
CC(C)(C)NC(=O)CSc1nnc(NC(=O)c2ccccc2Cl)s1	4.5	0.6	-0.2	-0.4	3.8	-1.4	nt	nt	nt	nt
CNS(=O)(=O)c1cccc(C(=O)OCC(=O)Nc2ccc(-c3nc4ccc(C)cc4s3)cc2)c1	nt	nt	nt	nt	2.4	nt	nt	nt	nt	nt
O=C(N/N=C/c1c[nH]c2ccccc12)c1cccs1	13.7*	0.7	6.9*	-0.1	nt	1.7*	0.6	6.4*	10.6*	0.3
Nc1c(C(=O)Nc2ccccc2)nnn1-c1ccc2c(c1)OCCO2	14.1*	2.5	8.8*	-1.3	-1.2	1.8*	1.4	8.1*	16.3*	1.0
Cc1ccc(Nc2nc(N)c3ccccc3n2)cc1C	15.6*	2.8	6.6*	1.2	-1.8	0.9*	1.6	8.0*	20.9*	1.1
Cc1cccc(S(=O)(=O)Nc2nc3ccccc3nc2NCC2CCCO2)c1 (stereo not given)	3.1	0.3	-0.6	0.0	-0.3	-1.7	nt	nt	nt	nt
COc1ccc(-c2csc(Nc3cccc(C)n3)n2)cc1C	14.0*	1.5	6.7*	3.4	2.2	-0.2	1.3	6.0*	16.6*	0.6
CC(C)Cc1cc(C(=O)Nc2cccc(O)c2)no1	18.3*	3.5	8.4*	3.9	-4.7	-0.1	1.4	6.5*	18.6*	1.1
Cc1ccc(NNC(N)=S)cc1Cl	1.7	-1.3	1.3	0.1	-1.2	-1.5	nt	nt	nt	nt
COc1cc(Cl)cc(/C=C/c2ccc3cccc(O)c3n2)c1OC	1.3	0.6	-0.1	-1.2	0.6	-0.9	nt	nt	nt	nt
c1ccc(-c2nc3c(ccc4ccccc43)[nH]2)nc1	11.8*	1.2	8.9*	7.2	0.8	0.8	0.5	8.1*	nt	nt
O=C(N/N=C/c1cc2c(cc1Cl)OCO2)c1ccccn1	8.0	2.0	3.0	5.2	3.8	-1.2	nt	nt	nt	nt
Nc1c(C(=O)NCC(O)c2ccccc2)cnn1-c1ccccc1 (stereo not given)	18.1*	3.5	6.6*	4.6	nt	-0.2	0.7	6.2*	14.3*	0.3
COc1ccc2[nH]c3nc(SC(C)C)nnc3c2c1	20.7*	3.9*	13.7*	5.8	1.1	1.5*	1.6	9.1*	9.4	0.6
C[C@@H](NC(=O)c1ncn2c1C(=O)NC[C@@H]2C)c1ccccc1	0.4	-0.6	-0.1	1.9	0.0	-0.7	nt	nt	nt	nt
Clc1ccc(-c2csc3ncnc(N4CCc5ccccc5C4)c23)cc1	-0.6	-0.1	-0.4	-2.6	1.6	0.7	nt	nt	nt	nt
CC(=Nc1cccc(C)c1)c1sc2ccccc2c1O	14.3*	2.0	15.5*	7.9*	3.8	4.0*	1.2	13.0*	25.1*	0.9
CCc1nc2c(oc3ccccc32)c(=O)[nH]1	3.3	0.8	0.6	2.4	0.3	-1.1	nt	nt	nt	nt
Cc1cc(OCC(=O)N(C)Cc2ccccc2)ccc1Br	5.2	-0.8	-0.8	3.4	0.6	-0.4	nt	nt	nt	nt
